Two molecules from PubChem BioAssay AID504613 (National Center for Advancing Translational Sciences (NCATS), 2011) can be followed below.

The structures appear in SMILES notation. Active and inactive are the calls of the source.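 How the source made its calls: active means clear growth inhibition over 72 hours in leukemia cell lines carrying a fused MLL gene, giving a fitted IC50; inactive means the rest.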

The nature of the experiment: Confirmation of Inhibitors Targeting the Menin-MLL Interaction in MLL Related Leukemias: Confirmation in an MLL leukemia cell growth assay. Conditions: MV4-11 MLL-AF4 leukemia growth, MTT absorbance, 72 h; series mostly up to 50 µM; absorbance, lower = inhibition: at the top concentration. An excerpt: qHTS Assay for Inhibitors Targeting the Menin-MLL Interaction in MLL Related Leukemias NIH Chemical Genomics Center [NCGC] NIH Molecular Libraries Probe Centers Network [MLPCN] MLPCN Grant: MH084875-01A1 Assay Submitter (PI): Jolanta Grembecka, Tomasz Cierpicki, University of Virginia Translocations of the MLL (Mixed Lineage Leukemia) gene are frequently found in human leukemias affecting both children and adults. Fusion of MLL to one of more than 60 genes results in generation of oncogenic proteins upregulating Hox genes, which are vital to blood cell development. Patients harboring fusion of the MLL gene suffer from aggressive leukemias and respond poorly to available therapies. All of the oncogenic fusion proteins have a preserved N-terminal fragment of MLL that has been identified to interact with menin. It has been recently discovered that association with menin is critical to the leukemogenic activity of the MLL fusion oncoproteins. […] We have developed and optimized a fluorescence polarization-based assay for the identification of Menin-MLL inhibitors. […]
Inhibition of cell proliferation in the MLL leukemia cells: MV4-11 (MLL-AF4), ML-2 (MLL-AF6) KOPN-8 (MLL-ENL) induced by compound measured after 72h treatment, as detected by the MTT cell viability assay. […] Plates were read for absorbance at 570 nm using a PHERAstar BMG microplate reader. […]
As to `N#Cc1ccc(OCCCN2CCC(C(O)(c3ccccc3)C3CCCC3)CC2)cc1` (configuration not stated), the IC50 was 12.8 µM (active).

Turning to `N#Cc1ccc(OCCCN2CCC(C(O)c3ccccc3)CC2)cc1` (configuration not stated), the “absorbance, lower = inhibition” value is 1.05 (inactive).
